Assay results: PubChem BioAssay AID485358 (National Center for Advancing Translational Sciences (NCATS), 2010)
“And” between values parts separate entries of the source, which are not always exact repeats. Equal values may be shown once. Screen size: about 340,000 compounds; about 1,800 (0.53%) were called active. The entries come from a sample that favours actives as a whole. Values without a mark were called inactive.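 Rule for the calls: active = activation over 3 SD above normal in the single-dose calcium agonist read (cut at about 30% in these data); inactive = the rest.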

Target: D(2) dopamine receptor (Homo sapiens) (UniProt P14416)
Sequence (P14416 whole entry, looked up): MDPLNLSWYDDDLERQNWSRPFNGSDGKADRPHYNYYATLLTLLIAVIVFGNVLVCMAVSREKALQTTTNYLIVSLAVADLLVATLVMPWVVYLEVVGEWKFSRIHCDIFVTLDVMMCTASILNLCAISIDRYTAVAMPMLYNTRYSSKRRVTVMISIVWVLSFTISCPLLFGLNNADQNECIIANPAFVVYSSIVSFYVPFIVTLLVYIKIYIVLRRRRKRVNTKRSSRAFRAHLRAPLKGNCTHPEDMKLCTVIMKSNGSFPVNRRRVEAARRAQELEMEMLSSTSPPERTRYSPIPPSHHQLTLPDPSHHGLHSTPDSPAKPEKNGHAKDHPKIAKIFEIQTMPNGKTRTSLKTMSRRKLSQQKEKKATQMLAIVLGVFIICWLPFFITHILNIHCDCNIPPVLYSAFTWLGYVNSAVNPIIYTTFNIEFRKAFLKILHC
Assay: HTS Assay for Allosteric Agonists of the Human D2 Dopamine Receptor: Primary Screen for Agonists; note: 0% is about no effect
Details: HEK293 T-REx D2 cells, calcium flux agonist mode; at 2 µM; hits give high values
Outline: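 Agonism is scored from calcium flux in a force-coupled, inducible HEK293 cell line expressing D2, read kinetically for 180 s after compound addition against dopamine controls.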

Structure (SMILES) | activation
COc1ccccc1NC(=O)CSc1oc(-c2ccco2)nc1S(=O)(=O)c1ccc(Br)cc1 | -0.604%
CCOc1ccc(/C=C(\C#N)c2nc3ccccc3c(=O)[nH]2)cc1OC | -1.7%
Cc1ccccc1Nc1nc(N)nc(CSc2nnc3ccccn23)n1 | 0.185%
COc1ccc(CCNC(=O)c2cc(=O)c3c(C)cc(C)cc3o2)cc1OC | -0.676%
COc1cc(NS(=O)(=O)c2ccc3c(c2)OCC(C(=O)N2CCCC2)O3)cc(OC)c1 (stereo unspecified) | 0.531%
O=C(NCCCN1CCCCCC1)C1CC(=O)N(C2CCCC2)C1 (stereo unspecified) | 0.131%
CN1C(=O)c2cccc3c(N)ccc(c23)C1=O | 109% (active)
Cc1cc(C)c2oc(C(=O)Nc3c(C(=O)Nc4ccccc4)oc4ccccc34)cc(=O)c2c1 | 0.443%
O=C(NCc1ccc(Cl)cc1)c1ccc2c(c1)nnn2C1CCCC1 | -0.221%
CCOC(=O)c1c(C)[nH]c(CCC(=O)Nc2ccc(OC)c(OC)c2)c1C | -0.832%
COc1ccccc1Cc1nc2ccccc2nc1SCC(=O)N1CCCc2ccccc21 | 1.06%
COc1ccc(C2=NC(c3ccncc3)=Nc3ccc(Br)cc3N2)cc1 | 2.06%
Cc1n[nH]c(C)c1S(=O)(=O)N1CCCC(C(=O)Nc2ccc(Br)cc2)C1 (stereo unspecified) | 0.576% and 0.392%
CC1=CC2=NC(=O)/C(=C/c3coc4ccccc4c3=O)C(=N)N2O1 | 49.9% (active)
CCOc1cc(-c2cc(-c3ccc(NC(C)=O)cc3)nc(N)c2C#N)ccc1O | 0.571%
COc1cc(C(=O)NCC(c2ccc(Cl)cc2)N2CCOCC2)cc(OC)c1OC (stereo unspecified) | -0.027%
O=S(=O)(c1ccc(OCC(O)CN2CCN(c3ccccc3Cl)CC2)cc1)N1CCOCC1 (stereo unspecified) | -0.884%
CCS(=O)(=O)N1CCC(C(=O)N2CCN(c3ccccc3)CC2)CC1 | 4.45%
Cc1cc(C)cc(NC(=O)Cn2nc(N3CCN(c4ccccc4)CC3)ccc2=O)c1 | 0.0127%
O=C(CN1CCN(c2ccccc2F)CC1)c1ccc2c(c1)OCO2 | 34.1% (active)
O=C(CN1CCN(c2ncccn2)CC1)Nc1ccccc1C(F)(F)F | 57.8% (active)
CC(CCc1ccccc1)NC(=O)c1cnc(Cl)c(Cl)c1 (stereo unspecified) | -0.256%
CCN1CCN(c2ncnc3c2cnn3-c2ccc(C)c(C)c2)CC1 | 0.887%

Structure (SMILES) | activation
Cc1onc(C(=O)NN)c1-c1csc(COc2ccccc2)n1 | -1.45%
Cc1cc(F)ccc1NC1(c2ccccc2)C(=O)c2ccccc2C1=O | -1.91%
Cc1ccccc1OCC(=O)Nc1c(C(=O)Nc2ccccc2F)oc2ccccc12 | -0.888%
Cc1ccccc1OCC(O)CN1CCN(c2ccccn2)CC1 (stereo unspecified) | 64.7% (active)
COc1cccc(NC(=O)C2CCCN(c3ncnc4c3nc3n4CCCCC3)C2)c1 (stereo unspecified) | 60.2% (active)
OC(COCc1ccco1)CN1CCN(c2ccccc2)CC1 (stereo unspecified) | 85.6% (active)
COc1ccc(-c2nn3c(=O)cc(CN4CCN(C(=O)c5ccc(OC)c(OC)c5)CC4)nc3s2)cc1 | 0.0582%
CCc1ccccc1NC(=O)c1ccc(F)c(S(=O)(=O)NC2CCCCCC2)c1 | 0.52%
COc1ccccc1-c1ccnc2[nH]n(-c3ccccc3)c(=O)c12 | -0.0633%
Cc1ccc(S(=O)(=O)c2nc(-c3ccco3)oc2SCC(=O)Nc2ccc(F)cc2)cc1 | -0.0829%
CCc1ccccc1NC(=O)Cn1c(=O)n(-c2cccc(C)c2)c(=O)c2c1c1cc(OC)ccc1n2C | 0.643%
COc1ccc(CCn2cc3c(c2-c2ccc(Br)cc2)c(=O)n(C)c(=O)n3C)cc1OC | -0.343%
OCC1(Cc2ccccc2)CCN(Cc2cc3ccccc3o2)CC1 | 58.8% (active)
COc1ccc(-n2c(=O)c3sc4ccccc4c3n(CC(=O)Nc3cccc(C)c3)c2=O)cc1 | 1.94%
Fc1ccc(-c2nc(Nc3cccc(Cl)c3)nc3c2COc2ccccc2-3)cc1 | -1.77%
CS(=O)(=O)N1CCC(C(=O)N2CCN(c3ccccc3)CC2)CC1 | 6.31%
Cc1ccc(C)c(N2CCN(c3ccc4cc(S(=O)(=O)N5CCC(C)CC5)ccc4n3)CC2)c1 | 0.192%
COC(c1ccccc1)c1nnc(CCC(=O)N2CCN(CCOc3ccccc3)CC2)o1 (stereo unspecified) | 47% (active)
Cc1c(Cl)cccc1-c1ccc(CNCCCSc2nnnn2C)o1 | 0.946%
Cc1ccc(CN2CCN(/N=C/c3ccco3)CC2)c(C)c1 | 0.881%
CCOC(=O)N1CCN(CCC(=O)Nc2ccccc2)CC1 | 0.607%
COc1ccc(OC)c(C(=O)c2ccc(C(=O)N3CCN(Cc4csc(C)n4)CC3)cc2)c1 | 37.6% (active)
Cc1cc2nc3c(=O)n(Cc4ccccc4)c(=O)[nH]c3nc2cc1N | 64.2% (active)
